Experimental data from PubChem BioAssay (NCI).
Compounds without any hit were thinned out: in the full panel of roughly 83,000, 20% have a hit.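 Results are percent growth after 48 hours of single-concentration exposure. 100 means growth as in untreated cells, lower positive values show inhibition; negative values down to -100 show cell death.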 Active and inactive are the calls of the source. Rule for the calls: active = growth percent below 10; inactive = the rest.

What was measured:
Assay in all cases: NCI-60 one-dose screen, 48 h (100 = growth as untreated, 0 = no growth, -100 = all killed)
Conditions in all cases: 10 µM unless noted
[1] = tested on: SR leukemia
[2] = tested on: RPMI-8226 leukemia
[3] = tested on: OVCAR-8 ovarian
[4] = tested on: OVCAR-4 ovarian
[5] = tested on: SK-OV-3 ovarian
[6] = tested on: IGROV1 ovarian
[7] = tested on: OVCAR-3 ovarian
[8] = tested on: HS 578T breast
[9] = tested on: NCI/ADR-RES ovarian
[10] = tested on: OVCAR-5 ovarian

SMILES	growth [1]	growth [2]	growth [3]	growth [4]	growth [5]	growth [6]	growth [7]	growth [8]	growth [9]	growth [10]
CN1C(=O)C2(SCC(C(=O)NCc3ccccc3)N2C(=O)C2CCCCC2)c2ccccc21 (centres undefined)	83.3% (inactive)	95% (inactive)	92% (inactive)	88.1% (inactive)	114% (inactive)	88% (inactive)	90.5% (inactive)	89.3% (inactive)	94.2% (inactive)	
COc1ccc(-c2nc(SCC(=O)Nc3ccc(C(=O)/C=C/c4ccc(Cl)cc4)cc3)[nH]c(=O)c2C#N)cc1	72.3% (inactive)	98.3% (inactive)	106% (inactive)	99.8% (inactive)	96.2% (inactive)	111% (inactive)	101% (inactive)	81.3% (inactive)	102% (inactive)	
OC(c1cc2cc(Cl)c(Cl)cc2c2cc(C(F)(F)F)ccc12)C1CCCCN1 (centres undefined)	-59.9% (active)	-37.1% (active)	-71.3% (active)		34% (inactive)	-64.9% (active)	-90.3% (active)	-50.4% (active)	-79.1% (active)	-41.6% (active)
COc1cc(-c2nn(C)nc2-c2cc3ccccc3s2)cc(OC)c1OC	21.6% (inactive)	20.7% (inactive)	28% (inactive)	57.1% (inactive)	21.2% (inactive)	39% (inactive)	0.446% (active)	19.3% (inactive)	9.9% (active)	
Fc1ccc2[nH]cc(SSc3c[nH]c4ccc(F)cc34)c2c1	-29.4% (active)	-14% (active)	40.5% (inactive)	46.6% (inactive)	95.2% (inactive)	77.8% (inactive)	50.5% (inactive)	-29.2% (active)	17.4% (inactive)	
O=C1c2cccc3cccc(c23)C(=O)N1CCCCN1CCN(CCCCOc2ccc(-c3nc4ccc(N5CCOCC5)cc4[nH]3)cc2)CC1	-65% (active)	32.4% (inactive)	22% (inactive)	79.4% (inactive)	95.9% (inactive)	68.9% (inactive)	100% (inactive)	86.6% (inactive)	76.6% (inactive)	
COc1cc(/C=C/c2cc(O)c3cc(C(C)=O)c(=O)oc3c2)cc2c1O[C@]1(C)CC[C@@H](O)C(C)(C)[C@H]1C2		-22.6% (active)	84.4% (inactive)	66.1% (inactive)	64.2% (inactive)	53.1% (inactive)	84.6% (inactive)	2.8% (active)	83.6% (inactive)	70.6% (inactive)
CC1=CC(=NN=c2cc(C)n([O-])c(C)c2)C=C(C)[N+]1=O		67.4% (inactive)	86.2% (inactive)	78% (inactive)	111% (inactive)	89.2% (inactive)	110% (inactive)	98.8% (inactive)	111% (inactive)	110% (inactive)
CC(C)n1c(/C=C/[C@@H](O)C[C@@H](O)CC(=O)O)c(-c2ccc(F)cc2)c2ccccc21		53.2% (inactive)	40.2% (inactive)	90.4% (inactive)	72.6% (inactive)	34.3% (inactive)	84.8% (inactive)	55.1% (inactive)	22.1% (inactive)	85.8% (inactive)
CON1C(=O)CC[C@]2(C)[C@H]3CC[C@@H]4C([C@@]5(C)CCC(=O)O5)CC[C@@]4(C)[C@]3(C)CC[C@H]2C1(C)C (some centres undefined)		98.6% (inactive)	102% (inactive)	92.8% (inactive)	104% (inactive)	111% (inactive)	110% (inactive)	101% (inactive)	97.1% (inactive)	98.4% (inactive)
CC1=NN(c2nc(-c3ccc(Cl)cc3)c(C#N)c(N3CCOCC3)n2)C(=O)C1		57.1% (inactive)	99.3% (inactive)	51.5% (inactive)	86.6% (inactive)	81% (inactive)	50.2% (inactive)	54.6% (inactive)	96.1% (inactive)	97.3% (inactive)
N#Cc1c(-c2ccc(Cl)cc2)nc(NN=Cc2ccco2)nc1N1CCOCC1		66.5% (inactive)	87.9% (inactive)	65.9% (inactive)	49.4% (inactive)	25.9% (inactive)	66.6% (inactive)	68.2% (inactive)	75.8% (inactive)	76.9% (inactive)
CCC(=O)c1ccc(Cl)s1		104% (inactive)	101% (inactive)	109% (inactive)	114% (inactive)	118% (inactive)	112% (inactive)	103% (inactive)	104% (inactive)	105% (inactive)
COc1ccc(-c2nc3ccc(-c4nc5ccc(N6CCN(C)CC6)cc5[nH]4)cc3[nH]2)cc1OC		110% (inactive)	55.8% (inactive)	68.4% (inactive)	74.2% (inactive)	79.6% (inactive)	30.4% (inactive)	72.2% (inactive)	103% (inactive)	99.1% (inactive)
COc1ccc(-c2nc3ccc(-c4nc5ccc(N6CCN(c7ccc(F)cc7)CC6)cc5[nH]4)cc3[nH]2)cc1OC		4.42% (active)	62.6% (inactive)	80.5% (inactive)	80.6% (inactive)	72.8% (inactive)	90.4% (inactive)	74.8% (inactive)	81.3% (inactive)	96.1% (inactive)
CN(C)C(=S)N=Nc1c(O)[nH]c2ccccc12	-17.8% (active)		-24.1% (active)	14.9% (inactive)	18.8% (inactive)	-58.9% (active)	3.86% (active)	13.4% (inactive)	-11.6% (active)	35.3% (inactive)
N#Cc1c(N)n(CCNC(=O)c2ccccc2)c2nc3ccccc3nc12		179% (inactive)	102% (inactive)	114% (inactive)	120% (inactive)	76.3% (inactive)	81.9% (inactive)	179% (inactive)	87.7% (inactive)	79% (inactive)
CSc1nc(NCCO)c(C#N)c(-c2cccc([N+](=O)[O-])c2)n1		103% (inactive)	99.1% (inactive)	105% (inactive)	102% (inactive)	97.9% (inactive)	112% (inactive)	93.4% (inactive)	98.1% (inactive)	98.1% (inactive)
Cc1cc2c3ccccc3ccc2[n+]2ccccc12	-22.5% (active)		-28.5% (active)	31.6% (inactive)	71.5% (inactive)	34% (inactive)	27.1% (inactive)	-23.7% (active)	46.7% (inactive)	81.1% (inactive)
c1ccc(-c2c(-c3ccccc3)[n+](Cc3ccc4ccccc4c3)c(-c3ccc(-c4nc5ccccc5s4)cc3)n2Cc2ccc3ccccc3c2)cc1		-40.5% (active)	-85.4% (active)	-62.9% (active)	-97.4% (active)	-84.8% (active)	-89.4% (active)	-45.3% (active)	-52.1% (active)	-93% (active)
N#CCCN=Nc1c(O)[nH]c2ccc(F)cc12		109% (inactive)	107% (inactive)	90.4% (inactive)	100% (inactive)	101% (inactive)	103% (inactive)	97.9% (inactive)	98.7% (inactive)	97.7% (inactive)
CCCCC(=O)OCC1OC(n2cnc3c(=S)nc[nH]c32)C(OC(=O)CCCC)C1OC(=O)CCCC (centres undefined)	24.5% (inactive)		-23.2% (active)	29.8% (inactive)	19.3% (inactive)		22% (inactive)	38.1% (inactive)	19.6% (inactive)	32.3% (inactive)
COc1cc(/C=C/C(=O)c2ccc(O)c(CN3CCN(c4cc5c(cc4F)c(=O)c(C(=O)O)cn5C4CC4)CC3)c2)cc(OC)c1OC		-3.9% (active)	30.8% (inactive)	49.8% (inactive)	89.2% (inactive)	55% (inactive)	14% (inactive)	38.1% (inactive)	54.6% (inactive)	65.5% (inactive)
COc1ccc(Nc2nc(SC)nc(-c3cccc([N+](=O)[O-])c3)c2C#N)cc1		98.4% (inactive)	39.4% (inactive)	2.52% (active)	46.4% (inactive)	72.3% (inactive)	74.5% (inactive)	42.1% (inactive)	57.9% (inactive)	76.5% (inactive)
CC[C@@H]1O[C@H](O[C@@H](c2cnc[nH]2)[C@H](NC(=O)c2nc([C@H](CC(N)=O)NC[C@@H](N)C(N)=O)nc(N)c2C)C(=O)N[C@H](C)[C@H](O)[C@H](C)C(=O)N[C@@H](C(=O)NCCc2nc(-c3nc(C(=O)NCCCCN=C(N)N)cs3)cs2)[C@@H](C)O)[C@H](O[C@@H]2O[C@H](CO)[C@H](O)[C@H](OC(N)=O)[C@@H]2O)[C@H](C)[C@@H]1C		73% (inactive)	47.2% (inactive)	85.6% (inactive)	41.8% (inactive)	45.5% (inactive)	60.8% (inactive)	38.8% (inactive)	20.1% (inactive)	59.5% (inactive)
